Assay outcomes from PubChem BioAssay.
In the library only some 1.3% were active in any assay of this set; here they are far more common.
AmpC detergent – qHTS Inhibitors of AmpC Beta-Lactamase (assay with detergent) | P00811 | AmpC hydrolysis of nitrocefin, absorbance 480 nm, 0.01% Triton | Potency, µM (top dose mostly 114 µM), for the others: at the top dose activity change, negative = inhibition, hits mostly inhibitors | 370,000 compounds, 0.041% hits | AID 485294, 2010;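 further: 0% = no-compound wells and -100% = no-enzyme wells; nearly all actives have a fitted effect of over 25% in size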
Target sequence (P00811 whole entry, looked up): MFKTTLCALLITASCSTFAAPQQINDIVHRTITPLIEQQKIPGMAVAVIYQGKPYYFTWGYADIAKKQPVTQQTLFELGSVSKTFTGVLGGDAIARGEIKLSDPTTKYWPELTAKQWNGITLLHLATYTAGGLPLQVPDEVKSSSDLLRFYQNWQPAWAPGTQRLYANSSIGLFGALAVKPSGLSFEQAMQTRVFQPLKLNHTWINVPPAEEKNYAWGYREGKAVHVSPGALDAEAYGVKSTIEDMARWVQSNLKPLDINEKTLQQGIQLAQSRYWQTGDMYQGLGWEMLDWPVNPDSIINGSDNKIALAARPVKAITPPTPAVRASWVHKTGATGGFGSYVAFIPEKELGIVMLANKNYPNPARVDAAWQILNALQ
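AmpC (5.3 nM in the dispensed reagent) in 20 mM phosphate pH 7.0 with 0.01% (detergent screen) or 0.0001% Triton X-100 was preincubated with compounds for 15 min at room temperature. Nitrocefin was then added from an 800 uM solution, and hydrolysis was followed at 480 nm.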
VACV Venus inh – qHTS for Stage-Specific Inhibitors of Vaccinia Orthopoxvirus: Venus Reporter Primary qHTS; Vaccinia virus Venus reporter expression, fluorescence; Potency, µM (highest dose often 36.5 µM), for inactives: top-dose activity change, negative = inhibition, usual class: inhibitors; 330,000 compounds, 0.46% hits; AID 720580, 2013; calls by dose curve; tested in A549 cells; further: on the % scale 0 is the no-effect control and ±100 the full control effect; nearly all actives have a fitted effect of over 30% in size
SARS PLpro yeast – qHTS of Yeast-based Assay for SARS-CoV PLP. Potency, µM (series often up to 32.9 µM), for the others: at the top dose activity, positive = growth rescue, actives largely listed as activators. S. cerevisiae expressing SARS-CoV PLpro, growth rescue. 330,000 compounds, 0.19% hits; calls by dose curve; further: 0% is about no effect; nearly all actives have a fitted effect of over 55% in size
VACV mCherry inh – qHTS for Stage-Specific Inhibitors of Vaccinia Orthopoxvirus: mCherry Reporter Primary qHTS. Vaccinia virus mCherry reporter infection, fluorescence. AID 720579, 2013. 310,000 compounds, 0.63% hits. Potency, µM (top dose mostly 36.5 µM), for inactives: top-dose activity change, negative = inhibition, actives largely listed as inhibitors; calls by dose curve; tested in A549 cells; further: on the % scale 0 is the no-effect control and ±100 the full control effect; nearly all actives have a fitted effect of over 35% in size
AmpC inh no detg – qHTS Inhibitors of AmpC Beta-Lactamase (assay without detergent). P00811. AmpC nitrocefin hydrolysis, absorbance 480 nm, 0.0001% Triton. Potency, µM (doses to about 57.1 µM), without a hit: top-dose activity change, negative = inhibition, usual class: inhibitors. 330,000 compounds, 0.52% hits;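 further: plate controls were no compound for no effect and no enzyme for full effect; nearly all actives have a fitted effect of over 20% in size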
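AmpC (5.3 nM in the dispensed reagent) in 20 mM phosphate pH 7.0 with 0.01% (detergent screen) or 0.0001% Triton X-100 was preincubated with compounds for 15 min at room temperature. Nitrocefin was then added from an 800 uM solution, and hydrolysis was followed at 480 nm.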
Starred values were filed as active, the others as inactive; ! = not confirmed by another sample. Unless noted, the call rests on the fitted dose curve; in most records, active means well fitted curve in the direction sought with a large enough effect; inconclusive means small, poorly fitted or top-dose-only effect, or another doubt; inactive means no such curve, though single readings can be large; an effect the other way counts as inactive or inconclusive. Potency means the concentration at half of the fitted maximal effect.

C/C(CC1CC2=C(CC1(C)C)C(C)(C)CCC2)=N\NC(N)=S (configuration not stated) was read as AmpC detergent 14%, VACV Venus inh inconclusive, SARS PLpro yeast 11µM*, VACV mCherry inh -14% and AmpC inh no detg -26%.
CCN=c1scc(-c2ccc(F)cc2)n1/N=C/c1ccccn1 was read as AmpC detergent -1%, VACV Venus inh -8%, SARS PLpro yeast -4%, VACV mCherry inh -7% and AmpC inh no detg 87%.
For C=CCN=c1scc(-c2ccccc2)n1/N=C/c1ccccn1 the results were AmpC detergent -1%, VACV Venus inh 13%, SARS PLpro yeast -60%, VACV mCherry inh 2.2µM* and AmpC inh no detg 44%.
CC(NC(=O)Nc1ccc(Cl)cc1)c1ccc2c(c1)OCO2 (configuration not stated) was read as AmpC detergent inconclusive, VACV Venus inh 7%, SARS PLpro yeast 6%, VACV mCherry inh -13% and AmpC inh no detg 8.9µM*.
Screening C/C(=N\NC(=O)c1cc2ccccc2cc1O)c1cc2ccccc2o1 returned AmpC detergent 4%, VACV Venus inh -14%, SARS PLpro yeast 0%, VACV mCherry inh -24% and AmpC inh no detg 16µM*.
For CCOC(=O)c1oc2ccccc2c1NC(=O)c1ccc(Cl)s1 the results were AmpC detergent inconclusive, VACV Venus inh -3%, SARS PLpro yeast -8%, VACV mCherry inh inactive and AmpC inh no detg 7.1µM*.
`Cc1csc(NC(=O)CSc2nnc(-c3ccccc3)o2)n1` gave AmpC detergent -1%, VACV Venus inh -13%, SARS PLpro yeast -4%, VACV mCherry inh -3% and AmpC inh no detg -19%.
`CC(C)c1cccc(-c2ccc3c(c2)S(=O)(=O)c2cccc(C(=O)NCc4ccccc4)c2C3=O)c1` gave VACV Venus inh inconclusive, SARS PLpro yeast 1%, VACV mCherry inh -15% and AmpC inh no detg -36%.
`CC(=O)NC(c1ccccc1)c1cc([N+](=O)[O-])c2cccnc2c1O` (configuration not stated) gave AmpC detergent -10%, VACV Venus inh inconclusive, SARS PLpro yeast 2%, VACV mCherry inh inconclusive and AmpC inh no detg -23%.
`CO/N=C(/C(=O)N[C@@H]1C(=O)N2C(C(=O)O)=CCS[C@H]12)c1cnc(N)s1` gave AmpC detergent 50µM*, SARS PLpro yeast 3% and AmpC inh no detg -34%.
CC1(c2ccccc2)C(C#N)C(=O)NC(=O)C1C#N (configuration not stated) was read as VACV Venus inh -8% and VACV mCherry inh -3%.
Screening O=C(c1cccs1)N(Cc1nc2sc3c(c2c(=O)[nH]1)CCCC3)C1CCCC1 returned AmpC detergent 12%, VACV Venus inh -17% and VACV mCherry inh 13µM*.
Screening Cc1ccc(-n2c(-c3cc(-c4ccco4)[nH]n3)n[nH]c2=S)c(Br)c1 returned AmpC detergent -4%, VACV Venus inh -9%, SARS PLpro yeast 3%, VACV mCherry inh -3% and AmpC inh no detg -46%.
Screening N/C(Cc1ccc(Cl)cc1Cl)=N\OC(=O)c1cccs1 returned AmpC detergent 4%, SARS PLpro yeast -23% and AmpC inh no detg 0.32µM*.
For Cc1ccc(C)c(CN2C[C@H](Sc3nc4ccccc4[nH]3)C[C@H]2C(=O)N2CCCN(C)CC2)c1 the results were VACV Venus inh -9% and VACV mCherry inh -18%.
Screening C=CC[C@@H](CC(=O)N(CCO)Cc1ccccc1)C(=O)NC[C@@H](OC(=O)[C@@H](CC=C)Cc1ccc(F)cc1)c1ccccc1 returned VACV Venus inh -7%, SARS PLpro yeast 4%, VACV mCherry inh 11% and AmpC inh no detg 168%.
`O=S(=O)(/C=C/c1ccccc1)N1CCC(n2c(C3CCCO3)nc3cccnc32)CC1` (configuration not stated) gave VACV Venus inh 11% and VACV mCherry inh 1%.
For CCc1ccccc1-n1c(SCC(=O)NC)nnc1-c1cccnc1 the results were AmpC detergent 35µM*, VACV Venus inh -7%, SARS PLpro yeast 7%, VACV mCherry inh -17% and AmpC inh no detg 1%.
For Cc1ccc(S(=O)(=O)N(C)c2ccc(OCC(=O)Nc3nc(-c4ccccc4)cs3)cc2)cc1 the results were AmpC detergent -9%, VACV Venus inh -14%, SARS PLpro yeast 6%, VACV mCherry inh -20% and AmpC inh no detg 2µM*.
`Nc1nc2c(s1)CCc1c-2cnn1-c1ccccc1` gave AmpC detergent 89µM*, VACV Venus inh -22%, SARS PLpro yeast -31%, VACV mCherry inh inconclusive and AmpC inh no detg -49%.
`Nc1ncnc2c(C3OC(CO)C(O)C3O)scc12` (configuration not stated) gave VACV Venus inh 0.35µM* and VACV mCherry inh inconclusive.
Screening Cc1ccc([N+](=O)[O-])cc1-c1ccc(/C=C(\C#N)c2[nH]nc(N)c2C#N)o1 returned AmpC detergent 2%, VACV Venus inh inconclusive, SARS PLpro yeast 4%, VACV mCherry inh 10µM* and AmpC inh no detg 32µM*.
For Cc1nnsc1C(=O)N1CCCC(N2CCN(c3ccc(F)cc3)CC2)C1 (configuration not stated) the results were AmpC detergent -4%, VACV Venus inh -13%, SARS PLpro yeast 0.71µM*, VACV mCherry inh inactive and AmpC inh no detg 15%.
`O=C(Cc1ccccc1)N/N=C/c1ccccc1F` gave AmpC detergent 5%, SARS PLpro yeast -4% and AmpC inh no detg -5%.
Cc1ccsc1/C=N/NC(=S)NCCc1ccccc1 was read as AmpC detergent -9%, VACV Venus inh -2%, SARS PLpro yeast -7%, VACV mCherry inh -14% and AmpC inh no detg 18µM*.
For O=C(NCc1nnc2n1CCN(Cc1cccc(Cl)c1)CC2)c1cccc(F)c1 the results were VACV Venus inh 0% and VACV mCherry inh -5%.
Screening CN(C)CCNC(=O)c1cccc2nc3cccc(F)c3nc12 returned VACV Venus inh 3.2µM* and VACV mCherry inh inconclusive.
`O=C(CNC(=O)c1ccccc1F)OC(C(=O)Nc1cc(C(F)(F)F)ccc1Cl)c1ccccc1` (configuration not stated) gave AmpC detergent inconclusive, SARS PLpro yeast -3% and AmpC inh no detg -22%.
